Measured values: ChEMBL document CHEMBL4513216, “Probing the Open Global Health Chemical Diversity Library for Multistage-Active Starting Points for Next-Generation Antimalarials” (ACS Infect Dis, 2020)
Out of some 69,000 compounds screened, about 8,600 (12%) showed an effect of 50% or more. The list comes from a sample in which strong results are over-represented; it also holds similar structures and randomly drawn compounds.

What follows are molecules tested on Plasmodium berghei (assay: Screen against P. berghei liver stage (PbLuc), transformed with Luciferase, at 10uM). Conditions: tested at 10 uM.
Assay type: functional, HepG2

| SMILES | INHIBITION [%] |
| --- | --- |
| c1cnn(CC2CCCCN2c2ncnc3ccsc23)c1 (stereo not drawn) | 14.75 |
| COC1(CNC(=O)c2ccoc2)CCSC1 (stereo not drawn) | 14.2 |
| Cc1cc(CN2C[C@H](OCC3CCOCC3)[C@H]3COC[C@H]32)oc1C | 44.4 |
| COc1cccc(CN2C[C@H]3CC[C@H]2C3)c1OCCN1CCOCC1 | -14.5 |
| Cc1ccc(C(=O)NCc2ccccc2S(=O)(=O)N(C)CCO)cc1F | -27.8 |
| COc1ccc(S(=O)(=O)N2CCC(Cn3ccnc3)CC2)cc1 | 8.46 |
| Cc1ccc(S(=O)(=O)N2CCN(C)c3ccncc32)cc1F | 41 |
| COC(=O)C1CCN(C(=O)Cn2nc(C)nc2-c2ccccc2)CC1 | -3.48 |
| CN(C(=O)CNc1ccc(C#N)cc1)C1CCN(c2ccccn2)CC1 | 11.2 |
| O=C(NCCC1CCCCO1)c1coc(COc2ccc(F)cc2)n1 (stereo not drawn) | 77.8 |
| O=C(COCC1CC1)N1CCCC(n2cccn2)C1 (stereo not drawn) | 8.48 |
| CCOCCCNC(=O)C(C)n1cc(Br)cn1 (stereo not drawn) | 5.05 |
| CCc1[nH]c2c(CNc3cc(C)nc(NC)n3)cc(C)cc2c1C | 87.9 |
| Cc1ccc(C(CNC(=O)Cc2nc3ncccn3n2)N(C)C)cc1 (stereo not drawn) | 56.8 |
| CCC(CC)NC(=O)c1ccc2nnc(C3CCN(C(C)=O)C3)n2c1 (stereo not drawn) | 50.7 |
| Cc1cccc(C(=O)NCc2ccc(N3CCCCC3)nc2)n1 | 8.48 |
| CNc1nc(C2CCCN(C(=O)C(C)C)C2)nc2c1CN(C)CC2 (stereo not drawn) | 12.3 |
| Cc1n[nH]c(C)c1Sc1ccccc1NC(=O)N1CCOCC1 | 30.3 |
| Cc1cc(-c2cncnc2)nc(C2CCCN2S(C)(=O)=O)n1 (stereo not drawn) | 31.3 |
| NC(=O)c1cn(CC2CCC2)c(C2CC2)n1 | -21.8 |
| CCn1cc(-c2cc(C(F)(F)F)nn2CCC#N)cn1 | 11.8 |
| Cn1ncc2c(=O)[nH]c(CN3CCCC3Cc3ccccc3)nc21 (stereo not drawn) | 24 |

| SMILES | INHIBITION [%] |
| --- | --- |
| CC(Cc1cccnc1)Nc1ncnc2cccc(F)c12 (stereo not drawn) | -3.43 |
| CCS(=O)(=O)N(C)CCCNC(=O)c1cc(Cl)cc2cccnc12 | 37.9 |
| Cc1c(-c2ccccc2)ncn1CCCNc1cccnc1 | 22.7 |
| Cc1ccc(-n2nnc(C(=O)NC(C)C)c2C2CC2)cc1 | 15.5 |
| CCCC(=O)N(Cc1ccncc1)C(C)CC (stereo not drawn) | 49 |
| CN(Cc1nccn1C)S(=O)(=O)N1CCCC1c1ccco1 (stereo not drawn) | 15.7 |
| CCc1csc(CNC2CCN(c3ccc(C)cc3)CC2)n1 | 1.94 |
| Cc1nc(C2CCCN(C(=O)c3cc(C(C)(C)C)on3)C2)no1 (stereo not drawn) | -21.8 |
| COc1cc2c(c(OC)c1OC)CCN(CCN1CCCCC1)CC2 | 54.8 |
| CC(=O)N1CCC(c2ccnc(Nc3cncnc3)n2)C1 (stereo not drawn) | 42.6 |
| OC1(CNCCc2csc(-c3ccncc3)n2)CCCNC1 (stereo not drawn) | -15 |
| CNCC[C@H]1CC(C)(C)Oc2ccc(OC)cc21 | 42.6 |
| CCC(NC(=O)CC1CCN(C(C)C)CC1)c1cn2cccnc2n1 (stereo not drawn) | 51.3 |
| CC(C)c1ocnc1C(=O)N1CC(=O)Nc2cccnc21 | 37.1 |
| CC(=O)N1CC(C(=O)NC(C)c2cnn(C)c2C)C1 (stereo not drawn) | 8.57 |
| C[C@H]1C[C@@H]2CCN(Cc3nccs3)C[C@H]2O1 | 20.1 |
| Cc1ccccc1CNC(=O)c1ccccc1-n1cc(CN)cn1 | 20.8 |
| Oc1nc(C2CCN(Cc3ccccn3)CC2)cc2ccccc12 | -13.2 |
| Cn1cc(C(=O)N2CCCC(Cc3nccs3)C2)cn1 (stereo not drawn) | 20.2 |
| CCn1nc(C)c2nc(C(C)C)nc(NC)c21 | 16.8 |
| c1ccc(-c2cnn3cc(CN4CCC5(CCO5)CC4)cnc23)cc1 | 87.4 |
| CN(C)CCNC(=O)CCC1CCN(C(=O)c2ccc(Cl)cc2O)CC1 | 50.4 |

| SMILES | INHIBITION [%] |
| --- | --- |
| Cn1cccc1C(=O)NC1CCN(c2ccc(OC(F)(F)F)cc2)CC1 | 64.9 |
| O=C(c1cc2c(s1)CCC2)N1CCCC(c2cnccn2)C1 (stereo not drawn) | -94 |
| CC(C)(C)c1ncc(C(=O)NCc2cccc(C(=O)N3CCCC3)c2)s1 | -12.9 |
| CCN(Cc1noc(C2CC2)n1)C(=O)c1onc2ccccc12 | 48.1 |
| CCNc1ncc(CN2C[C@@H]3CC[C@H]2CN(C(=O)C2CCC2)C3)cn1 | 60.4 |
| Cn1c(C(=O)N2CC[C@@]3(O)CCCC[C@H]3C2)cc2ccccc21 | -9.51 |
| CCOc1cc(CNC(=O)C(C#N)c2nc(C)cs2)ccc1OC(F)F (stereo not drawn) | 42.8 |
| Cc1ccc(S(=O)(=O)N2CCC(Oc3cccnn3)CC2)c(C)c1 | 49.7 |
| CN(C)S(=O)(=O)N1C[C@@H]2C[C@H](C(=O)Nc3cccnc3)[C@H](C1)O2 | 43.9 |
| Cc1cc(C(=O)N2CCOC(c3nc(C)n[nH]3)C2)[nH]n1 (stereo not drawn) | 28.5 |
| CC(C)N1c2sc(-c3ccsc3)nc2CC1C(=O)NC1CCCC1 (stereo not drawn) | 47.5 |
| O=C(CN1CCc2c(ncn2C2CC2)C1)NC1CCOCC1 | 5.7 |
| Cc1noc(C2CCCCN2C(=O)NC2CCCC2)n1 (stereo not drawn) | -43.4 |
| NC(=O)Cn1cnc2nc3n(c2c1=O)CCC3 | -17 |
| CCC(C)(C)NC(=O)C[S+]([O-])Cc1csc(C2CCCC2)n1 (stereo not drawn) | 63.8 |
| CN1CCC(N2CCOC[C@H]2c2nc(-c3ccncc3)c[nH]2)CC1 | 35.8 |
| O=C(CN(Cc1cccs1)c1ccc(F)cc1)NC1CCOCC1 | 37.6 |
| CC(NC(=O)CN(C)S(C)(=O)=O)c1nnc2n1CCCCC2 (stereo not drawn) | 38.6 |
| COCC(=O)N1CCN(c2cc(C)nc(C3CCCN3C(C)=O)c2)CC1 (stereo not drawn) | 32.3 |
| COc1ccc(NC(C)C(=O)N2CCN(c3ncccn3)CC2)cn1 (stereo not drawn) | 29.2 |
| CCC(Nc1nccc(C2CCCC2)n1)c1ccccn1 (stereo not drawn) | 22.5 |
| CN(Cc1n[nH]c2c1CCCC2)c1nc2c(c(=O)[nH]1)CCNCC2 | 10.4 |

| SMILES | INHIBITION [%] |
| --- | --- |
| COc1cccc(CNC(C)c2ccc(-n3ccnc3)cc2)c1O (stereo not drawn) | 43.4 |
| N[C@H]1CN(C(=O)c2ccc(Cl)cc2F)C[C@@H]1C1CC1 | 25.7 |
| FC(F)(F)COc1cccc(-c2nc3c([nH]2)CCNC3)c1 | 36.6 |
| Cc1c(CS(C)(=O)=O)cccc1NCCCC1CCCC1 | 74.8 |
| CN1CCOC(C(=O)Nc2nc(-c3ccc(Cl)cc3)n[nH]2)C1 (stereo not drawn) | -29.5 |
| CN1Cc2c(C(=O)Nc3cccnc3)ncn2-c2ccccc2S1(=O)=O | 45.1 |
| CC(=O)NC1CCCN(C(=O)Nc2cnc3c(cnn3C(C)C)c2)C1 (stereo not drawn) | 4.31 |
| c1cnn(CC2CCCN2c2ncnc3ccsc23)c1 (stereo not drawn) | 57.8 |
| COc1ccc(OCCN(C)S(=O)(=O)c2cnn(C)c2)cc1 | 11.5 |
| Cc1nc(CN2CCCC(CCc3ccccc3C)C2)c[nH]1 (stereo not drawn) | 47.6 |
| O=C(c1cc(C2CC2)[nH]n1)N1CCN(Cc2ccc(Cl)cc2)CC1 | 74.7 |
| Cc1occc(=O)c1OCc1noc(C(=O)NCC2CC2)n1 | 33.5 |
| Cc1ccsc1C(=O)NCc1ccnc(OCC(F)(F)F)c1 | 39.5 |
| Cn1ccc(C(=O)NC2CCC23CCN(Cc2cnn(C)c2)CC3)c1 (stereo not drawn) | -28.7 |
| Cc1nc(N(C)C)nc(NCCc2ccccn2)c1C | -43.6 |
| O=C(CCCc1cn[nH]c1)N1C[C@@H](CN2CCCCCC2)[C@@H](CO)C1 | 52.2 |
| O=S(=O)(C1CC1)N1CCc2onc(COc3ccccn3)c2C1 | 61.5 |
| CCCN(C)C(=O)c1cc(S(=O)(=O)NCC)ccc1C | 16.6 |
| CCNc1ccnc(N2CCN(Cc3ncccc3C)CC2)n1 | 51.3 |
| COc1ccccc1NC(=O)CC(C)NCCc1sc(C)nc1C (stereo not drawn) | 71.3 |
| COCC(=O)N1C[C@H]2CNC[C@@]2(C(=O)NCc2snnc2C)C1 | -21.8 |
| CS(=O)(=O)c1cnc(N2CCCC2)nc1C1CCN(C(=O)C2CC2)CC1 | -15.7 |

| SMILES | INHIBITION [%] |
| --- | --- |
| CCCc1noc(C(C)S(=O)(=O)Cc2nc(C3CC3)no2)n1 (stereo not drawn) | 22.2 |
| COc1ccc(CCNC(=O)c2ccc(=O)n(C)c2)c(Cl)c1 | 1.74 |
| COCC(=O)N1CC[C@]2(O)CCN(C(=O)CCc3ccsc3)C[C@@H]2C1 | 26.9 |
| CC(C)Cc1nc(CSC2CCCN(c3cnn(C)c3)C2=O)no1 (stereo not drawn) | 20.1 |
| CN(C)C(=O)N1Cc2nnn(C)c2C(COCc2cccnc2)C1 (stereo not drawn) | 27.6 |
| Cc1ccccc1CN1CC[C@H]2C[C@H](C(=O)N(C)C)O[C@H]2C1 | 19.5 |
| Cc1nn2c(N3CCCC(C(N)=O)C3)cc(-c3ccccc3)nc2c1C (stereo not drawn) | -32.2 |
| Clc1ccc(OCCc2cc(C3CCN(c4ncccn4)C3)n[nH]2)cc1 (stereo not drawn) | 36.22 |
| N#Cc1ccc(N2CCC(OCCc3ccccc3)CC2)nc1 | 45.5 |
| Cc1ccc(-c2ccsc2C(=O)NC2CCS(=O)(=O)C2)cc1 (stereo not drawn) | -63.5 |
| CCC(=O)N1CCCC1c1csc(Nc2cnccn2)n1 (stereo not drawn) | -4.82 |
| CS(=O)(=O)NCc1nnc2n1CCN(Cc1ccc(F)cc1)C2 | 15.9 |
| Cc1n[nH]c(C)c1CC(=O)NCc1ccccc1Cl | 64.8 |
| O=C1CC(c2ccc3c(c2)OCO3)c2c(n3ccsc3nc2=O)N1 (stereo not drawn) | 5.85 |
| CC(C)N1CCC(NCc2cccnc2N(C)Cc2ccccc2)CC1 | 37.8 |
| COc1ccc(CN2CCO[C@H]3[C@H](OCc4ccncc4)CC[C@@H]32)cc1 | 90.1 |
| COc1cccc(CN2CCC3(CCN(c4ncc(C)cn4)C3)C2=O)c1 (stereo not drawn) | 37.9 |
| COC1CCCOC12CCN(C(=O)NCCc1cccs1)CC2 (stereo not drawn) | -142 |
| COC[C@@]12CCC[C@@H]1CN(C(=O)Cc1ccccn1)C2 | 39.4 |
| COCC(=O)NCc1cccc(OCCN(C)C2CCOCC2)c1 | 88.1 |
